In PubChem BioAssay (EPA / NIEHS) one finds outcome and AC50 data, which are given here for twelve compounds.

Read-out in assay [1]: glucuronosyltransferase (UGT1A1), UGT1A1 (gene 54658)
Kind of assay: CLD_UGT1A1_6hr: CellzDirect (CLD) Gene Expression Assay for glucuronosyltransferase (UGT1A1) at 6 hours (AID 2283672). The method in brief: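 Primary human hepatocytes from two donor preparations, dosed with fresh solutions in 0.2% DMSO, harvested at 6 h. UGT1A1 mRNA measured by qNPA chemiluminescence; induction fitted upward versus DMSO.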

Read-out in assay [2]: xenobiotic metabolism (CYP1A1), CYP1A1 (gene 1543)
In words: CLD_CYP1A1_24hr: CellzDirect (CLD) Gene Expression Assay for xenobiotic metabolism (CYP1A1) at 24 hours (AID 2283673). The method in brief: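 Primary human hepatocytes dosed daily with fresh solutions in 0.2% DMSO vehicle. mRNA measured at 24 h by quantitative nuclease protection assay with chemiluminescence; gain-of-signal fit versus DMSO, with morphology-based cytotoxicity flags.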

Assay [3] is described as follows: CCTE_Padilla_ZF_144hpf_TERATOSCORE: (Legacy) CCTE's 144 Hour Post-fertilization zebrafish Assay Teratoscore, Padilla Lab (AID 2283679; active means hit-call score of the fitted dose curve at least 0.9, where 1 is the maximum; inactive means score below 0.9;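 on AC50: zebrafish embryos with chorions exposed by immersion from 6-8 hpf to 5 dpf with daily renewal; teratogenicity score from eye scoring of death hatching and malformations at 144 hpf; higher score means more developmental defects relative to DMSO baseline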). The gist of the method:
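Larvae scored by eye at 144 hpf for death, hatching and malformations after a day in clean Hanks'. Before that, daily-renewed exposure at 80 uM (0.4% DMSO, 26C) from roughly 6-8 hpf through 5 dpf, 4 embryos per chemical.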

Read-out in assay [4]: xenobiotic metabolism (CYP1A2), CYP1A2 (gene 1544)
Kind of assay: CLD_CYP1A2_24hr: CellzDirect (CLD) Gene Expression Assay for xenobiotic metabolism (CYP1A2) at 24 hours (AID 2283683). The gist of the method:
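Primary human hepatocytes from two donor preparations dosed daily with multiple concentrations of chemical, 0.2% DMSO vehicle. CYP1A2 mRNA at 24 h quantified by qNPA chemiluminescence; gain of signal analyzed relative to DMSO. Cytotoxicity flagged by phase-contrast morphology.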

Read-out in assay [5]: Cytochrome P450 3A4 (Homo sapiens) (UniProt P08684)
Kind of assay: CLD_CYP3A4_48hr: CellzDirect (CLD) Gene Expression Assay for xenobiotic metabolism (CYP3A4) at 48 hours (AID 2283698). The method in brief:
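Primary human hepatocytes from two donor preparations dosed daily for two days with multiple chemical concentrations, 0.2% DMSO vehicle. CYP3A4 mRNA at 48 h by quantitative nuclease protection assay, chemiluminescence, positive fit versus DMSO; cytotoxicity flagged morphologically.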

Read-out in assay [6]: Cytochrome P450 2B6 (Homo sapiens) (UniProt P20813)
Kind of assay: CLD_CYP2B6_48hr: CellzDirect (CLD) Gene Expression Assay for xenobiotic metabolism (CYP2B6) at 48 hours (AID 2283699).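 Further: actives raise transcript level above DMSO so potency reflects induction.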 The gist of the method:
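Primary human hepatocytes dosed daily for two days over multiple concentrations, 0.2% DMSO vehicle; CYP2B6 mRNA quantified at 48 h by qNPA chemiluminescence. Induction fitted as gain of signal versus DMSO; cytotoxicity annotated by morphology.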

Read-out in assay [7]: xenobiotic metabolism (CYP1A2), CYP1A2 (gene 1544)
Kind of assay: CLD_CYP1A2_48hr: CellzDirect (CLD) Gene Expression Assay for xenobiotic metabolism (CYP1A2) at 48 hours (AID 2283703). The gist of the method:
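Primary human hepatocytes from two donor preparations were dosed daily for two days at multiple concentrations in 0.2% DMSO vehicle. CYP1A2 mRNA was measured at 48 hours by chemiluminescent quantitative nuclease protection assay, with gain of signal fitted versus DMSO and cytotoxicity annotated from morphology.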

Read-out in assay [8]: xenobiotic metabolism (CYP1A1), CYP1A1 (gene 1543)
Kind of assay: CLD_CYP1A1_48hr: CellzDirect (CLD) Gene Expression Assay for xenobiotic metabolism (CYP1A1) at 48 hours (AID 2283705). The gist of the method:
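Primary human hepatocytes from two donors dosed daily for two days at multiple concentrations, 0.2% DMSO vehicle; CYP1A1 mRNA induction at 48 h by qNPA chemiluminescence. Cytotoxicity noted by phase-contrast morphology.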

Read-out in assay [9]: Cytochrome P450 2B6 (Homo sapiens) (UniProt P20813)
Kind of assay: CLD_CYP2B6_6hr: CellzDirect (CLD) Gene Expression Assay for xenobiotic metabolism (CYP2B6) at 6 hours (AID 2283677).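 Further: actives raise CYP2B6 transcript above DMSO baseline so AC50 marks an inducer.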 The method in brief: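 Primary human hepatocytes dosed with chemicals at multiple concentrations, vehicle 0.2% DMSO; CYP2B6 mRNA induction measured 6 h after dosing by quantitative nuclease protection assay with chemiluminescence, gain of signal fitted relative to DMSO.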

Read-out in assay [10]: ABC Transporter (ABCB1), ABCB1 (gene 5243)
Kind of assay: CLD_ABCB1_24hr: CellzDirect (CLD) Gene Expression Assay for ABC Transporter (ABCB1) at 24 hours (AID 2283684). The gist of the method: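 Primary human hepatocytes, two donor preparations, dosed daily with fresh solutions; vehicle 0.2% DMSO; harvested at 24 h. ABCB1 mRNA measured by quantitative nuclease protection assay (chemiluminescence); morphology-based cytotoxicity annotated.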

Read-out in assay [11]: Broad substrate specificity ATP-binding cassette transporter ABCG2 (Homo sapiens) (UniProt Q9UNQ0)
Kind of assay: CLD_ABCG2_24hr: CellzDirect (CLD) Gene Expression Assay for ABC Transporter (ABCG2) at 24 hours (AID 2283685). The gist of the method:
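Primary human hepatocytes were dosed daily with ToxCast chemicals at multiple concentrations (vehicle 0.2% DMSO). ABCG2 mRNA was measured at 24 h by qNPA chemiluminescence; induction was scored as gain of signal versus DMSO.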

Read-out in assay [12]: glucuronosyltransferase (UGT1A1), UGT1A1 (gene 54658)
Kind of assay: CLD_UGT1A1_24hr: CellzDirect (CLD) Gene Expression Assay for glucuronosyltransferase (UGT1A1) at 24 hours (AID 2283696). The method in brief:
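Primary human hepatocytes from two donor preparations were dosed (0.2% DMSO vehicle) and harvested at 24 h; UGT1A1 mRNA induction was quantified by chemiluminescent qNPA, fitted as gain relative to DMSO.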

Read-out in assay [13]: Cytochrome P450 2C9 (Homo sapiens) (UniProt P11712)
Kind of assay: CLD_CYP2C9_48hr: CellzDirect (CLD) Gene Expression Assay for xenobiotic metabolism (CYP2C9) at 48 hours (AID 2283701; active means hit-call score of the fitted dose curve at least 0.9, where 1 is the maximum; inactive means score below 0.9). The method in brief:
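Primary human hepatocytes (two donor preparations) dosed daily for two days with test chemicals, 0.2% DMSO vehicle; harvested at 48 h. mRNA induction quantified by qNPA chemiluminescence, fitted for gain of signal against DMSO baseline; cytotoxicity annotated from phase-contrast morphology.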

Read-out in assay [14]: Glyceraldehyde-3-phosphate dehydrogenase (Homo sapiens) (UniProt P04406)
Kind of assay: CLD_GAPDH_48hr: CellzDirect (CLD) Gene Expression Assay for Baseline Control (Glyceraldehyde 3-phosphate dehydrogenase) at 48 hours (AID 2283706).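 Further: active means higher GAPDH mRNA than DMSO vehicle.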 The method in brief:
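Primary human hepatocytes dosed daily for two days with fresh chemical at multiple concentrations, 0.2% DMSO vehicle; GAPDH mRNA measured at 48 h by quantitative nuclease protection assay with chemiluminescence, fitted upward relative to DMSO as background control.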

Read-out in assay [15]: Cytochrome P450 2C19 (Homo sapiens) (UniProt P33261)
Kind of assay: CLD_CYP2C19_6hr: CellzDirect (CLD) Gene Expression Assay for xenobiotic metabolism (CYP2C19) at 6 hours (AID 2283678). The gist of the method: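 Primary human hepatocytes from two donor preparations were dosed daily, with 0.2% DMSO as vehicle, and harvested 6 h after dosing. CYP2C19 mRNA induction was measured by qNPA chemiluminescence and fitted as gain of signal against DMSO.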

Assay [16] can be described thus: CLD_ACTIN_48hr: CellzDirect (CLD) Gene Expression Assay for Baseline Control (Actin) at 48 hours (AID 2283702). The gist of the method:
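Primary human hepatocytes (two donor preparations) dosed daily for two days with ToxCast chemicals at multiple concentrations versus 0.2% DMSO vehicle; harvested at 48 h. Actin mRNA measured as a background control by quantitative nuclease protection assay with chemiluminescence.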

Read-out in assay [17]: Cytochrome P450 2B6 (Homo sapiens) (UniProt P20813)
In words: CLD_CYP2B6_24hr: CellzDirect (CLD) Gene Expression Assay for xenobiotic metabolism (CYP2B6) at 24 hours (AID 2283686). The gist of the method:
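Primary human hepatocytes dosed daily for two days with fresh solutions, harvested at 24 hours; mRNA induction quantified by qNPA chemiluminescence, gain of signal vs 0.2% DMSO vehicle. Cytotoxicity annotated from phase-contrast morphology.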

Read-out in assay [18]: Cytochrome P450 3A4 (Homo sapiens) (UniProt P08684)
Kind of assay: CLD_CYP3A4_24hr: CellzDirect (CLD) Gene Expression Assay for xenobiotic metabolism (CYP3A4) at 24 hours (AID 2283689). The method in brief:
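Primary human hepatocytes from two donors dosed daily with fresh compound for two days, 0.2% DMSO vehicle. CYP3A4 mRNA at 24 hr by qNPA chemiluminescence; gain-of-signal fit versus DMSO, cytotoxicity flagged by morphology.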

“And” between values parts separate entries of the source, which are not always exact repeats. Equal values may be shown once. Inconclusive results are not listed. The source made the active and inactive calls. How the source made its calls, unless noted: active means hit-call score of the fitted dose curve at least 0.9, where 1 is the maximum; inconclusive means response in the unintended direction; inactive means score below 0.9.

Broad substrate specificity ATP-binding cassette transporter ABCG2 (Homo sapiens), sequence (Q9UNQ0 whole entry, looked up): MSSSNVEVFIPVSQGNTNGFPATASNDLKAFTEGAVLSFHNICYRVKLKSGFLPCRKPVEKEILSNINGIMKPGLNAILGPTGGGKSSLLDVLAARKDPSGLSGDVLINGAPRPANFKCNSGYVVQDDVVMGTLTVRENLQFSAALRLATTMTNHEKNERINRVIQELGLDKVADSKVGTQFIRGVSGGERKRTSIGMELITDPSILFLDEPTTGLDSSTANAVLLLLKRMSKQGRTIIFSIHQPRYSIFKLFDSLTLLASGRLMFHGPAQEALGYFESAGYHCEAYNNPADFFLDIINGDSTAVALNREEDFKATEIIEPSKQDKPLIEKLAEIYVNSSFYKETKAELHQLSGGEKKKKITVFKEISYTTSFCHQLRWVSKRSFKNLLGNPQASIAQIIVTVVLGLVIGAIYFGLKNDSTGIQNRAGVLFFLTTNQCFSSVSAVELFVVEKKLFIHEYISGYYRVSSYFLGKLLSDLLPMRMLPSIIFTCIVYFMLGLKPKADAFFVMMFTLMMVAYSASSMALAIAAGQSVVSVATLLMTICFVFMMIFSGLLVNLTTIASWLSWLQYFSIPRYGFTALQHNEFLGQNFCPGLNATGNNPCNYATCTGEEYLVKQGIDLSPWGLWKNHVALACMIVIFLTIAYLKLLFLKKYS
Cytochrome P450 3A4 (Homo sapiens), sequence (P08684 whole entry, looked up): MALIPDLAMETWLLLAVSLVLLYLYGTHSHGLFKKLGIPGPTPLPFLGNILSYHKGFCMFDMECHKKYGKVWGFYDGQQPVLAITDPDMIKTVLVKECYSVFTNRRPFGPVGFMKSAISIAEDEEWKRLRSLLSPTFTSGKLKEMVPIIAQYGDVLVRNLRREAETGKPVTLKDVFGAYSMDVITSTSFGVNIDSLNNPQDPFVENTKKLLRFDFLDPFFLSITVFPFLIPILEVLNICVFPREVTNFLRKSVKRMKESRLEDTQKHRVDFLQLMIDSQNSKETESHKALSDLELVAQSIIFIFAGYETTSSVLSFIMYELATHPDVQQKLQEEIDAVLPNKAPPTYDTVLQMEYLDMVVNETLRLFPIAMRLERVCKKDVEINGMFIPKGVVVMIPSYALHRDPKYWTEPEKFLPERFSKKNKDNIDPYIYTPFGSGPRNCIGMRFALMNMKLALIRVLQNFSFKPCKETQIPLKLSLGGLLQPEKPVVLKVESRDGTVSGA
Cytochrome P450 2C19 (Homo sapiens), sequence (P33261 whole entry, looked up): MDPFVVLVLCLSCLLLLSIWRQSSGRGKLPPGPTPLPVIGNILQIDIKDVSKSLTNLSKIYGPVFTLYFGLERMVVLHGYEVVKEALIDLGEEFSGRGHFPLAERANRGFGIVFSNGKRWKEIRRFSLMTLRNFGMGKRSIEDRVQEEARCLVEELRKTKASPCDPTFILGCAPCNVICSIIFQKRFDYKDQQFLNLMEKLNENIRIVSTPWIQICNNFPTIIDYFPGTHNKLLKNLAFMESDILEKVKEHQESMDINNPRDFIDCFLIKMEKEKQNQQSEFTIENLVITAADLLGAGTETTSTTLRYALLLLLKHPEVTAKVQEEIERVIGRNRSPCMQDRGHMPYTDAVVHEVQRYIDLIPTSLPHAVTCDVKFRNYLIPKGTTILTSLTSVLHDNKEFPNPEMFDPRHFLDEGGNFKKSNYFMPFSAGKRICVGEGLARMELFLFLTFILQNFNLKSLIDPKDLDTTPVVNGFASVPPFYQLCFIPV
Glyceraldehyde-3-phosphate dehydrogenase (Homo sapiens), sequence (P04406 whole entry, looked up): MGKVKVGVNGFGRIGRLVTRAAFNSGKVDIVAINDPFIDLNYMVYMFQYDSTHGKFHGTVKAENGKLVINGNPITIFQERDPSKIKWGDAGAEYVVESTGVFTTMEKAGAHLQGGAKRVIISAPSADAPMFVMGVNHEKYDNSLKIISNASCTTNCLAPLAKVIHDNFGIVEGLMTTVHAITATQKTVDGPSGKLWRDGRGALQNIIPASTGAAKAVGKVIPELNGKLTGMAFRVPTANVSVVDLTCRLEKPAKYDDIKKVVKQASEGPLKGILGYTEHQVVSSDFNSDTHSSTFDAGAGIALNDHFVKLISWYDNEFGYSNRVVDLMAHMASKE

Take `CON(C)C(=O)Nc1ccc(Cl)c(Cl)c1`: the outcome in assay [1] and in assay [5] was inactive. Further, the AC50 in [2] is 1.82 µM (active); in assay [3], 60.1 µM (active); in assay [4], 1.29 µM (active); in assay [6], 1.31 µM (active); in [7] it was 1.27 µM (active); in assay [8], 3.68 µM (active).
`CC(C)Oc1cc(-n2nc(C(C)(C)C)oc2=O)c(Cl)cc1Cl`: the compound was called inactive in [1], in assay [10], in assay [11], in [12] and in assay [13]. The AC50 in assay [9] is 1.9 µM (active); in assay [3], 9.05 µM (active); in [4] it was 4.14 µM (active); in [5], 1.9 µM (active); in [6], 2.67 µM (active); in assay [7], 6.1 µM (active). In addition, the AC50 in assay [8] was 4.01 µM (active).
As for `N#Cc1cc(Br)c(O)c(Br)c1`, the outcome in assay [1], in assay [9], in assay [10], in [8] and in assay [14] was inactive. In addition, the AC50 in [3] is 15.3 µM (active); in assay [4] it was 33.4 µM (active).
As to `CCCCNC(=O)n1c(NC(=O)OC)nc2ccccc21`, the result in assay [1], in [15], in assay [10], in [11] and in assay [14] was inactive. Moreover, the AC50 in assay [3] is 1.29 µM (active); in assay [4], 4.66 µM (active); in assay [7], 6.67 µM (active); in assay [8] it was 33.1 µM (active).
For the compound `N#CC(CCc1ccc(Cl)cc1)(Cn1cncn1)c1ccccc1` (stereo unspecified), the compound was called inactive in assay [1], in assay [10], in assay [11] and in assay [16]. Moreover, the AC50 is 2.64 µM (active) in assay [2]; 25.8 µM (active) in [3]; 1.24 µM (active) in assay [4]; 0.736 µM (active) in [5]; 0.434 µM (active) in assay [6]; 2.3 µM (active) in assay [7]. Also, the AC50 in assay [8] was 2.53 µM (active).
For the compound `C=CCC1=C(C)[C@@H](OC(=O)[C@@H]2[C@@H](C=C(C)C)C2(C)C)CC1=O`, the result in assay [1], in assay [4], in assay [10], in assay [11], in assay [13] and in assay [7] was inactive. For the same compound, the figures for the AC50 in [9], in [3] and in assay [6] were 5.86 µM (active), 3.51 µM (active) and 4.38 µM (active), respectively.
Consider `COc1cnc(OC)n2nc(NS(=O)(=O)c3c(OCC(F)F)cccc3C(F)(F)F)nc12`, for which the call in assay [1], in [15], in assay [3], in assay [4], in assay [10] and in [11] was inactive. In addition, the result in assay [6], in [13], in assay [16], in [7] and in [8] was inactive. Further, in [5], the AC50 is 20 µM (active).
For the compound `CCOC(=O)C(Cl)Cc1cc(-n2nc(C)n(C(F)F)c2=O)c(F)cc1Cl` (stereo unspecified), the outcome in assay [1], in assay [15], in [4], in assay [10], in assay [11] and in assay [13] was inactive. Also, the call in [8] was inactive. For the same compound, the results for the AC50 in assay [3], in assay [5] and in [6] were 0.57 µM (active), 4.77 µM (active) and 20 µM (active), respectively.
Turning to `CCCCOC(=O)c1ccccc1C(=O)OCCCC`, the call in [1], in assay [15], in assay [10], in assay [11], in assay [5] and in [6] was inactive. The compound was classed as inactive in assay [13], in assay [16], in assay [8] and in assay [14]. For the same compound, the AC50 in assay [3] is 1.83 µM (active); in assay [4], 4.9 µM (active) and 20 µM (active); in assay [7], 10.6 µM (active) and 11.1 µM (active).
Consider `OC(c1ccc(Cl)cc1)(c1cncnc1)c1ccccc1Cl` (stereo unspecified), for which the compound was called inactive in assay [1], in [4], in assay [10], in assay [11], in assay [16] and in assay [8]. Moreover, the AC50 in assay [2] is 7.86 µM (active); in assay [3], 32.2 µM (active); in assay [17], 1.24 µM (active); in assay [18], 0.542 µM (active); in assay [5] it was 0.443 µM (active); in assay [6], 0.483 µM (active).
Regarding `O=C(O)COc1nc(Cl)c(Cl)cc1Cl`, the result in [1], in assay [15], in assay [3], in [4], in assay [10] and in [11] was inactive. The result in [17], in [6], in assay [13], in assay [7], in [8] and in assay [14] was inactive.
Consider `CCCCC(CC)COC(=O)c1ccccc1C(=O)OCC(CC)CCCC` (stereo unspecified), for which the call in [1], in assay [2], in assay [3], in [4], in assay [10] and in assay [5] was inactive. Further, the compound was called inactive in [6], in [16], in assay [7], in [8] and in assay [14].
